From PubChem BioAssay (NCATS) come the findings set out here.

Each structure is given as a SMILES string. A number with no mark means an inactive call. Records with an inconclusive call do not appear. Activity calls are given as the source filed them. Unless noted, the call rests on the fitted dose curve; in most records, active means well fitted curve in either direction with a large enough effect (not every such curve was filed as active); inconclusive means small, poorly fitted or top-dose-only effect, or another doubt; inactive means flat fitted curve, though single readings scatter.

Test [1] addresses Lysosomal acid glucosylceramidase (Homo sapiens) (UniProt P04062). In words: Glucocerebrosidase-p2 (AID 348; in the data active means potency below about 10 µM; further: potency means the concentration at half of the fitted maximal effect). The conditions noted are these: purified GBA, blue fluorogenic substrate, 40 min. A digest of the protocol: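 Normal human glucocerebrosidase (0.2 nM) with blue fluorogenic substrate (80 uM final) in citrate/phosphate pH 5.9 with 10mM sodium taurocholate, 0.01% tween-20; 40 min RT, NaOH/glycine stop; fluorescence Ex 365/Em 440; AC50 from a titration from 0.6 nM upwards.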

A short description of test [2]: AP1 Signaling Pathway (AID 357).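 Further: ME-180 reporter cells stimulated with EGF at its EC50 level; on the % scale 0 is the no-effect control and ±100 the full control effect.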 The settings on record: ME-180 AP-1-bla reporter, EGF-induced, beta-lactamase ratio, 5 h; at 7.69 µM (top of the series) unless noted. In outline: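 Titration-series screen for positive or negative modulators of EC50 EGF-induced signaling in ME-180 cells carrying an AP-1-driven beta-lactamase reporter. After 5 hours at 37 degrees Celsius, CCF4 460nm/530nm emission ratio gave %Activity; AC50 values derived.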

Test [3] has as its target Cytochrome P450 1A2 (Homo sapiens) (UniProt P05177). In words: p450-cyp1a2 (AID 410; calls by dose curve; further: potency means the concentration at half of the fitted maximal effect;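 on activity change, negative = inhibition: -100% = full effect of reference inhibitor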). The conditions noted are these: recombinant CYP1A2, luciferin-ME demethylation, luminescence; series mostly up to 11.4 µM. A digest of the protocol: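 20nM CYP1A2, 100uM Luciferin-ME (=Km), 100mM KPO4; cpd 10 min RT; +NADPH regen, 60 min RT; stop/detect 20 min; luminescence. Normalized to furafylline 57 uM = full inhibition.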

Test [4] in a line: NFAT Signaling Pathway (AID 444).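 Further: carbachol stimulus at about its EC50 of 1 µM final; on the % scale 0 is the no-effect control and ±100 the full control effect.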 The settings on record: Jurkat NFAT-bla M1, carbachol, beta-lactamase ratio, 5 h; at 7.69 µM (top of the series) unless noted. In outline:
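Jurkat cells with NFAT-driven β-lactamase reporter and co-expressed M1 receptor, stimulated with carbachol (final 1 uM, ~EC50), compound titration, 5 h at 37 °C. CCF4 loaded 1 h at RT; 460/530 nm ratio gave %activity and AC50.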

A short description of test [5]: Stat Signaling Pathway (AID 446).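 Further: ME-180 cervical cancer cells given 40 pM IL-6 alongside compound; SIE-controlled beta-lactamase reporter measured as 460/530 nm FRET emission ratio; on the % scale 0 is the no-effect control and ±100 the full control effect.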 The conditions noted are these: ME-180 (cervical carcinoma) SIE beta-lactamase reporter, IL-6 stimulated, 5 h; at 7.69 µM (top of the series) unless noted. A digest of the protocol: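 Compound effects on IL-6-induced STAT reporter activity were measured in ME-180 cells. After overnight culture, cells were co-treated with 40 pM IL-6 for 5 hrs before beta-lactamase substrate loading at room temperature.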

Test [6] concerns the target Glucocorticoid receptor (Homo sapiens) (UniProt P04150). The test can be described thus: GR-GFP Redistribution (AID 450;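 active means compounds whose dose series gives a full or clear partial fitted curve of increased nuclear translocation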; further: potency means the concentration at half of the fitted maximal effect). The settings on record: U2OS GR-GFP nuclear translocation, laser cytometry, 2 h.
Test [7] shares this target. The test can be described thus: GR-EFC Redistribution (AID 451; calls by dose curve; further: potency means the concentration at half of the fitted maximal effect). The settings on record: CHO-K1 GR-EFC translocation, beta-gal luminescence, 2 h. In outline:
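CHO-K1 cells expressing nuclear EA and GR-ED fragments of b-gal; compounds titrated up to 46 uM final, 2 h at 37 C. GR nuclear translocation read as complemented b-gal luminescence after 1 h RT detection.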

In test [8] the target is Mitogen-activated protein kinase 10 (Mus musculus) (UniProt Q61831). The test can be described thus: JNK3 AlphaScreen Assay (AID 530).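 Further: kinase came from lysate of stimulated human HepG2 cells; signal reports phosphorylation of biotinylated GST-cJun 1-79 at Ser73 with 10 µM ATP; on the % scale 0 is the no-effect control and ±100 the full control effect.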 The settings on record: JNK3 lysate, c-Jun phosphorylation; series mostly up to 11.4 µM. A digest of the protocol: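 HepG2 lysate (IL-1b/TNFa pre-activated) + biotin-GST-cJun 1-79 + anti-pSer73 cJun; cpd titration, 15 min RT; ATP 10 uM start; Tris pH 7.6, MgCl2, DTT, vanadate; beads in EDTA buffer; AlphaScreen.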
A general note: Bead proximity is the source of the signal in Alpha formats.

The target in test [9] is 3',5'-cyclic-AMP phosphodiesterase 4B (Homo sapiens) (UniProt Q07343). In words: qHTS Assay for Inhibitors of PDE-IV (AID 607; active means well fitted activation curve with a large enough effect in the main read-out, with a control signal flat, not every such curve was filed as active; further: % of control where 0% means no effect). The settings on record: HEK293 ACTOne CNG channel cells, membrane potential fluorescence; series mostly up to 22.9 µM. A digest of the protocol: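 ACTOne HEK293 cells carry a modified cAMP-gated CNG channel and express endogenous PDE4; plated 1000 cells/well, compounds up to 22.9 uM final. Membrane-potential dye fluorescence (ex 535/em 590) was read; parental cells received 10 uM forskolin + 100 uM RO 20-1724.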
3',5'-cyclic-AMP phosphodiesterase 4B (Homo sapiens), sequence (Q07343 whole entry, looked up): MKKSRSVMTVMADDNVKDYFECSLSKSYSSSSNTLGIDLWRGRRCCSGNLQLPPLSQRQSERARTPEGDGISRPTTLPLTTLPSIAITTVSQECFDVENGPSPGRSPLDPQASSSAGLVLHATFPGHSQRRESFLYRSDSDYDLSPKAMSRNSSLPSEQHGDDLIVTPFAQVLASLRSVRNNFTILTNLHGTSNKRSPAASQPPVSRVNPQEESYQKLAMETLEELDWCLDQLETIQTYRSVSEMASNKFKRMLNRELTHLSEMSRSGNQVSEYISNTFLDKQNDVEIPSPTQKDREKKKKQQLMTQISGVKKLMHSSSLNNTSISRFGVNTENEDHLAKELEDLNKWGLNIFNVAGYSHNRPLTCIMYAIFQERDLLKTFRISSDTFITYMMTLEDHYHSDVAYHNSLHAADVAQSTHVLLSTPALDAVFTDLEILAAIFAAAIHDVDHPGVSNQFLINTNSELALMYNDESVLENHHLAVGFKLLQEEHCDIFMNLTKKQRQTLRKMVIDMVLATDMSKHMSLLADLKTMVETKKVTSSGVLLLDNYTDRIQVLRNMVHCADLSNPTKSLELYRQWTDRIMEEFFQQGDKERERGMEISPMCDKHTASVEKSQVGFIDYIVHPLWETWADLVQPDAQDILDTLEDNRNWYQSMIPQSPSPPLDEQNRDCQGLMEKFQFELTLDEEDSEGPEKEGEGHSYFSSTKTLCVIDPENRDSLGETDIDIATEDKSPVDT
In general terms: qHTS replaces the single test concentration by a dilution series.

Cytochrome P450 1A2 (Homo sapiens), sequence (P05177 whole entry, looked up): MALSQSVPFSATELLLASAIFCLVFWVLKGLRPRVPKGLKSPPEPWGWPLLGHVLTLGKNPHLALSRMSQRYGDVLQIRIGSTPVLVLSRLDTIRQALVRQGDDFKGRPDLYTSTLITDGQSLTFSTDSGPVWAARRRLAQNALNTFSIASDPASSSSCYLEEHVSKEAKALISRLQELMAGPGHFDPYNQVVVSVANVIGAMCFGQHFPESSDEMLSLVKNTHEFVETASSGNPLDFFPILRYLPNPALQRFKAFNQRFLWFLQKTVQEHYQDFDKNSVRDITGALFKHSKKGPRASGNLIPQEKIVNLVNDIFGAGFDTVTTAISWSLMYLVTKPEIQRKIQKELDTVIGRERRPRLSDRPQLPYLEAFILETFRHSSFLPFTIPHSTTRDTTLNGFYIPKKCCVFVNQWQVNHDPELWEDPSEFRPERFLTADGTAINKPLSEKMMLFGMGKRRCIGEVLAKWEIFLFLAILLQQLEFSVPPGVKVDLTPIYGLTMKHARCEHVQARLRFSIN
Glucocorticoid receptor (Homo sapiens), sequence (P04150 whole entry, looked up): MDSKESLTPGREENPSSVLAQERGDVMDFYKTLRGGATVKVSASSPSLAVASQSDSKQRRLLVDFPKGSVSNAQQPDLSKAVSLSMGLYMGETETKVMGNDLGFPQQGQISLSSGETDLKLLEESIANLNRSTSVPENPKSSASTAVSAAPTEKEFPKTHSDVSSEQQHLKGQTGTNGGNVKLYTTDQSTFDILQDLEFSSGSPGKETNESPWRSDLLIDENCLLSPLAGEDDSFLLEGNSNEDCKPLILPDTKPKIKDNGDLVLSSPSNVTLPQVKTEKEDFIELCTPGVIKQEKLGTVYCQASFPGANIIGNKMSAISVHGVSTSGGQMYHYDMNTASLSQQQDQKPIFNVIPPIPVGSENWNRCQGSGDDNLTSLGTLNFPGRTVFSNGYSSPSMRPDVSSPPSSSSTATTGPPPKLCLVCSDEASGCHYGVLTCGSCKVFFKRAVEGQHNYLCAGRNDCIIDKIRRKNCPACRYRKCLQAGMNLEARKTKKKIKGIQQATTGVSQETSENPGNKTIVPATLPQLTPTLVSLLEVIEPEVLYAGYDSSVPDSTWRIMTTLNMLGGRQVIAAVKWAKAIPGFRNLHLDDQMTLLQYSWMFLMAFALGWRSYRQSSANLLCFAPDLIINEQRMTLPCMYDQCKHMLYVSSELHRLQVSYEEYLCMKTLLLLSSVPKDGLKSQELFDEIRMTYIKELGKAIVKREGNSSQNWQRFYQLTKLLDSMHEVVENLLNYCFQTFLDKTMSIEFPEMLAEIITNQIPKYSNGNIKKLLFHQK
Lysosomal acid glucosylceramidase (Homo sapiens), sequence (P04062 whole entry, looked up): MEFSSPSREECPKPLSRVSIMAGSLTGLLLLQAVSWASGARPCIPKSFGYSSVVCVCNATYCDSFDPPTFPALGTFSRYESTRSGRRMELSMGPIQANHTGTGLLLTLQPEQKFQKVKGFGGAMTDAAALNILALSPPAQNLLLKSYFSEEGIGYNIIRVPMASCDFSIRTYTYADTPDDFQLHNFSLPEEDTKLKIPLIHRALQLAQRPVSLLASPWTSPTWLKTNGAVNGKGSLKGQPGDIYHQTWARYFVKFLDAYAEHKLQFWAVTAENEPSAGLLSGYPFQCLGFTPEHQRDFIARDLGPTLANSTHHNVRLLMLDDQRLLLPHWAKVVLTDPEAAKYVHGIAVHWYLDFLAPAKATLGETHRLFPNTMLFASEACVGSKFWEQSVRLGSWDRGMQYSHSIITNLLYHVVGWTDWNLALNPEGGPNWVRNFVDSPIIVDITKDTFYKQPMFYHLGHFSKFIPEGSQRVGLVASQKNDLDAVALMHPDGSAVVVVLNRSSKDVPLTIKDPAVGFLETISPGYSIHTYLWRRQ

As for `CC1=CC(=O)CC(C)(C)[C@]1(O)/C=C\C(C)=C\C(=O)O`, the Potency in [1] was above 11.4 µM; in [6] it was above 46 µM; in test [7], above 9.22 µM. Further, the activity change, negative = inhibition is 2.59% in test [2] and -29.1% in [4]. Also, the Potency result in test [3], in test [8] and in test [9] was “inactive” each time. In addition, in test [5], the activity, negative = inhibition is 2.83%.
For the compound `CN(CC(=O)O)Cc1oc(CO)cc(=O)c1O`, the Potency in test [1] is above 11.4 µM; in test [6], above 46 µM; in test [7] it was above 9.22 µM. Further, the activity change, negative = inhibition was 6.02% in test [2] and 10% in test [4]. Moreover, the Potency entry in [3], in [8] and in test [9] was “inactive” throughout. In addition, the activity, negative = inhibition in test [5] was 5.1%.
With `O=C(O)CCSC1=NCCN1`, the Potency in test [1] is above 11.4 µM; in test [6], above 46 µM; in test [7], above 9.22 µM. The results for the activity change, negative = inhibition in test [2] and in [4] were 1.39% and 4.68%, respectively. Also, the Potency result in test [3], in test [8] and in [9] was “inactive” in each case. In test [5], the activity, negative = inhibition was 6.09%.
As for `Cn1c(=O)c2[nH]c(CCC(=O)O)nc2n(C)c1=O`, the results for the Potency in test [1], in test [6] and in test [7] were above 11.4 µM, above 46 µM and above 9.22 µM, respectively. In addition, the activity change, negative = inhibition in [2] was 0.0396%; in [4], 10.1%. The Potency result in [3], in [8] and in test [9] was “inactive” in each case. In [5], the activity, negative = inhibition was -0.184%.
Take `CCCCn1cnc2c(SC)ncnc21`: the Potency in test [1] was above 11.4 µM; in test [3], 3.16 µM (active); in [6], above 46 µM; in [7], above 9.22 µM. The values for the activity change, negative = inhibition in test [2] and in test [4] were -0.746% and 5.83%, respectively. Besides, the activity, negative = inhibition in test [5] was 8.32%. In addition, the Potency entry in test [8] and in test [9] was “inactive” in each case.
Turning to `C[N+](C)(C)c1ccc([C@H](N)C(=O)O)cc1`, the values for the Potency in test [1], in test [6] and in [7] were above 11.4 µM, above 46 µM and above 9.22 µM, respectively. Besides, the activity change, negative = inhibition in [2] is -0.163%; in test [4] it was -21.6%. Also, the Potency result in test [3], in [8] and in [9] was “inactive” in each case. Further, the activity, negative = inhibition in [5] is 0.0481%.
Turning to `O=[N+]([O-])c1ccc2ncccc2c1CCc1c([N+](=O)[O-])ccc2ncccc12`, the Potency in test [1] is above 11.4 µM; in test [3] it was 3.16 µM (active); in test [6] it was above 46 µM; in test [7], above 9.22 µM. Moreover, the activity change, negative = inhibition in test [2] was 1.48%; in test [4], 17.8%. In addition, the activity, negative = inhibition in [5] was 5.88%. The Potency entry in test [8] and in [9] was “inactive” throughout.
For the compound `CC(=O)N[C@H](Cc1ccc(O)cc1)C(=O)O`, the Potency in test [1] was above 11.4 µM; in test [6], above 46 µM; in test [7], above 9.22 µM. For the same compound, the activity change, negative = inhibition in [2] was -0.588%; in [4], -3.29%. For the same compound, the Potency result in test [3], in test [8] and in test [9] was “inactive” in each case. Further, the activity, negative = inhibition in [5] is -0.609%.
`COc1ccc(C[N+](C)(C)N)cc1OC`: the Potency in test [1] is above 11.4 µM; in test [6] it was above 46 µM; in test [7], above 9.22 µM. The results for the activity change, negative = inhibition in test [2] and in test [4] were 0.59% and -4.71%, respectively. The Potency entry in test [3], in test [8] and in test [9] was “inactive” throughout. Further, the activity, negative = inhibition in test [5] is 7.15%.
Take `CC1(C)O[C@H]2[C@@H](O1)[C@@H](On1nnc3ccc(Cl)cc31)O[C@@H]2[C@@H]1COC(C)(C)O1`: the Potency in test [1] was above 11.4 µM; in [6] it was above 46 µM; in test [7], above 9.22 µM. Also, the values for the activity change, negative = inhibition in test [2], in [3] and in test [4] were -0.0878%, -10.9% [at 2.29 µM] and 3.42%, respectively. For the same compound, the activity, negative = inhibition in test [5] is 2.63%. Moreover, the Potency result in test [8] and in [9] was “inactive” throughout.
With `CCc1c(O)c2c(c(O)c1C(C)=O)C(=O)c1c(cc(O)c(C(=O)O)c1C(=O)O)C2=O`, the Potency in test [1] is above 11.4 µM; in test [6], above 46 µM; in test [7], above 9.22 µM. Besides, the activity change, negative = inhibition in test [2] is -2.41%; in test [4], 15.1%. Besides, the Potency entry in test [3], in test [8] and in [9] was “inactive” in each case. In addition, the activity, negative = inhibition in test [5] was 5.45%.
As to `O=C(O)CCCCn1ccc(=O)[nH]c1=O`, the Potency in test [1] is above 11.4 µM; in [6], above 46 µM; in [7] it was above 9.22 µM. Moreover, the activity change, negative = inhibition was 9.63% in [2] and -9.32% in [4]. Besides, the Potency result in test [3], in test [8] and in [9] was “inactive” throughout. Besides, the activity, negative = inhibition in test [5] was 4.56%.
On to `Cc1ccc(S(=O)(=O)N=Nc2c(O)[nH]c3cc(O)c(C(=O)O)cc23)cc1`, for which the Potency in [1] is above 11.4 µM; in test [6], above 46 µM; in test [7] it was above 9.22 µM. Also, the activity change, negative = inhibition in test [2] is -1.74%; in [3], -15.8% [at 2.29 µM]; in test [4] it was 7.79%. Further, the activity, negative = inhibition in [5] was 0.979%. The Potency result in test [8] and in [9] was “inactive” throughout.
Regarding `O=P(O)(CCP(=O)(O)c1ccccc1)c1ccccc1`, the Potency in test [1] is above 11.4 µM; in [6], above 46 µM; in test [7], above 9.22 µM. For the same compound, the activity change, negative = inhibition in test [2] is -9.71%; in test [4] it was 12.9%. The Potency entry in [3], in [8] and in [9] was “inactive” each time. For the same compound, in [5], the activity, negative = inhibition was 1.66%.
